# Reference: PubChem BioAssay AID1159580 (chemical genetic matrix, 2015)
# Among all 5,500 compounds or so, about 2,000 (36%) were called active. About 18% were inconclusive and are not listed. Some of the results follow. Values without a mark were called inactive. Cut-off read from the data, not from the text of the source: active = normalized growth mostly below about 0.91 (no sharp cut-off); inconclusive = no clear call, values can overlap the other calls; inactive = mostly above about 0.92.
# Assay: chemical genetic growth profiling, strain panel (AID 1159580);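 note: tested at 20 µM; growth read once vehicle control cultures reached saturation at 30 °C; 1 = growth at the plate median or of vehicle wells; lower values mean less growth of the strain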
# Conditions: S. cerevisiae deletion strains, growth OD
# [1] = locus YAR019C, strain CDC15, active compounds read low
# [2] = locus YBL105C, strain PKC1, active compounds read low
# [3] = locus YBR135W, strain CKS1, active compounds read low
# [4] = locus YBR136W, strain MEC1, active compounds read low
# [5] = locus YBR160W, strain CDC28, active compounds read low
# [6] = locus YDL017W, strain CDC7, active compounds read low
# [7] = locus YDL028C, strain MPS1, active compounds read low
# [8] = locus YDL101C, strain DUN1, active compounds read low
# [9] = locus YDL108W, strain KIN28, active compounds read low
# [10] = locus YDL132W, strain cdc53, active compounds read low
# [11] = locus YDL214C, strain PRR2, active compounds read low
# [12] = locus YDR052C, strain DBF4, active compounds read low
# [13] = locus YDR054C, strain cdc34, active compounds read low
# [14] = locus YDR226W, strain ADK1, active compounds read low
# [15] = locus YDR477W, strain SNF1, active compounds read low
# [16] = locus YER123W, strain YCK3, active compounds read low
# [17] = locus YER133W, strain GLC7, active compounds read low
# [18] = locus YFL009W, strain cdc4, active compounds read low
# [19] = locus YFL029C, strain CAK1, active compounds read low
# [20] = locus YFR003C, strain YPI1, active compounds read low
# [21] = locus YFR019W, strain FAB1, active compounds read low
# [22] = locus YFR028C, strain CDC14, active compounds read low
# [23] = locus YGR040W, strain KSS1, active compounds read low
# [24] = locus YGR052W, strain FMP48, active compounds read low
# [25] = locus YGR092W, strain DBF2, active compounds read low
# [26] = locus YHR030C, strain SLT2, active compounds read low
# [27] = locus YHR079C, strain IRE1, active compounds read low
# [28] = locus YHR082C, strain KSP1, active compounds read low
# [29] = locus YHR205W, strain SCH9, active compounds read low
# [30] = locus YIL147C, strain SLN1, active compounds read low
# [31] = locus YJL095W, strain BCK1, active compounds read low
# [32] = locus YJL128C, strain PBS2, active compounds read low
# [33] = locus YJL157C, strain FAR1, active compounds read low
# [34] = locus YJR016C, strain ILV3, active compounds read low
# [35] = locus YJR066W, strain TOR1 (second series), active compounds read low
# [36] = locus YJR066W, strain TOR1, active compounds read low
# [37] = locus YKL048C, strain ELM1, active compounds read low
# [38] = locus YKL067W, strain YNK1, active compounds read low
# [39] = locus YKL101W, strain HSL1, active compounds read low
# [40] = locus YKL193C, strain SDS22, active compounds read low
# [41] = locus YKL203C, strain TOR2, active compounds read low
# [42] = locus YLR113W, strain HOG1, active compounds read low
# [43] = locus YLR133W, strain CKI1, active compounds read low
# [44] = locus YLR403W, strain SFP1, active compounds read low
# [45] = locus YML070W, strain DAK1, active compounds read low
# [46] = locus YMR001C, strain CDC5, active compounds read low
# [47] = locus YMR205C, strain PFK2 (second series), active compounds read low
# [48] = locus YMR277W, strain FCP1, active compounds read low
# [49] = locus YNL006W, strain LST8, active compounds read low
# [50] = locus YNL020C, strain ARK1, active compounds read low
# [51] = locus YNL161W, strain CBK1, active compounds read low
# [52] = locus YNL183C, strain NPR1, active compounds read low
# [53] = locus YNL207W, strain RIO2, active compounds read low
# [54] = locus YNL222W, strain SSU72, active compounds read low
# [55] = locus YNL307C, strain MCK1 (second series), active compounds read low
# [56] = locus YOL078W, strain AVO1, active compounds read low
# [57] = locus YOL136C, strain PFK27, active compounds read low
# [58] = locus YOR061W, strain CKA2, active compounds read low
# [59] = locus YOR119C, strain RIO1, active compounds read low
# [60] = locus YOR231W, strain MKK1, active compounds read low
# [61] = locus YOR329C, strain SCD5, active compounds read low
# [62] = locus YPL031C, strain PHO85, active compounds read low
# [63] = locus YPL153C, strain RAD53, active compounds read low
# [64] = locus YPL204W, strain HRR25, active compounds read low
# [65] = locus YPL209C, strain IPL1, active compounds read low
# [66] = locus YPL256C, strain CLN2, active compounds read low
# [67] = locus YPR025C, strain CCL1, active compounds read low
# [68] = locus YPR106W, strain ISR1, active compounds read low
# [69] = locus YPR111W, strain DBF20, active compounds read low
# [70] = strain NNK1, active compounds read low
# [71] = strain TSCII, active compounds read low
smiles,measurement,setting,value
COc1c(Br)csc1C(=O)O/N=C(/N)c1cc(C(F)(F)F)cc(C(F)(F)F)c1,normalized growth,[1],0.994
same,normalized growth,[2],0.981
same,normalized growth,[3],0.99
same,normalized growth,[4],0.988
same,normalized growth,[5],0.979
same,normalized growth,[6],0.985
same,normalized growth,[7],0.988
same,normalized growth,[8],0.954
same,normalized growth,[9],0.987
same,normalized growth,[10],0.989
same,normalized growth,[11],1.05
same,normalized growth,[12],0.99
same,normalized growth,[13],0.989
same,normalized growth,[14],0.986
same,normalized growth,[15],1.05
same,normalized growth,[16],0.999
same,normalized growth,[17],1.03
same,normalized growth,[18],0.995
same,normalized growth,[19],0.96
same,normalized growth,[20],0.988
same,normalized growth,[21],1
same,normalized growth,[22],0.987
same,normalized growth,[23],1.06
same,normalized growth,[24],1.1
same,normalized growth,[25],1
same,normalized growth,[26],1.1
same,normalized growth,[27],1.07
same,normalized growth,[28],1.14
same,normalized growth,[29],1.03
same,normalized growth,[30],0.993
same,normalized growth,[31],1.09
same,normalized growth,[32],0.956
same,normalized growth,[33],1.01
same,normalized growth,[34],0.979
same,normalized growth,[35],0.99
same,normalized growth,[36],1.15
same,normalized growth,[37],1.01
same,normalized growth,[38],1.01
same,normalized growth,[39],1.05
same,normalized growth,[40],0.987
same,normalized growth,[41],1.14
same,normalized growth,[42],1.02
same,normalized growth,[43],1.03
same,normalized growth,[44],1.05
same,normalized growth,[45],1.04
same,normalized growth,[46],0.989
same,normalized growth,[47],0.999
same,normalized growth,[48],0.99
same,normalized growth,[49],0.995
same,normalized growth,[50],1.03
same,normalized growth,[51],0.982
same,normalized growth,[52],1.03
same,normalized growth,[53],0.989
same,normalized growth,[54],0.985
same,normalized growth,[55],1.05
same,normalized growth,[56],0.986
same,normalized growth,[57],1.03
same,normalized growth,[58],0.97
same,normalized growth,[59],1.13
same,normalized growth,[60],1.03
same,normalized growth,[61],0.995
same,normalized growth,[62],1.06
same,normalized growth,[63],1.04
same,normalized growth,[64],1.07
same,normalized growth,[65],0.985
same,normalized growth,[66],1.01
same,normalized growth,[67],0.987
same,normalized growth,[68],0.967
same,normalized growth,[69],0.964
same,normalized growth,[70],1
same,normalized growth,[71],0.993
Cc1cc(/C(N)=N\OC(=O)C(C)(C)C)cc(/C(N)=N\OC(=O)C(C)(C)C)c1,normalized growth,[1],0.977
same,normalized growth,[2],0.985
same,normalized growth,[3],0.992
same,normalized growth,[4],0.969
same,normalized growth,[5],0.98
same,normalized growth,[6],0.989
same,normalized growth,[7],0.949
same,normalized growth,[8],0.985
same,normalized growth,[9],0.983
same,normalized growth,[10],0.987
same,normalized growth,[11],0.968
same,normalized growth,[12],0.996
same,normalized growth,[13],0.985
same,normalized growth,[14],0.979
same,normalized growth,[15],0.991
same,normalized growth,[16],0.974
same,normalized growth,[17],0.977
same,normalized growth,[18],0.982
same,normalized growth,[19],0.986
same,normalized growth,[20],0.989
same,normalized growth,[21],0.979
same,normalized growth,[22],0.983
same,normalized growth,[23],0.979
same,normalized growth,[24],1.02
same,normalized growth,[25],1.02
same,normalized growth,[26],0.904
same,normalized growth,[27],1.02
same,normalized growth,[28],1.06
same,normalized growth,[29],0.974
same,normalized growth,[30],0.964
same,normalized growth,[31],0.992
same,normalized growth,[32],0.937
same,normalized growth,[33],1
same,normalized growth,[34],0.993
same,normalized growth,[35],0.962
same,normalized growth,[36],1
same,normalized growth,[37],0.987
same,normalized growth,[38],0.953
same,normalized growth,[39],0.954
same,normalized growth,[40],0.983
same,normalized growth,[41],1.08
same,normalized growth,[42],0.858 (active)
same,normalized growth,[43],1
same,normalized growth,[44],0.997
same,normalized growth,[45],0.966
same,normalized growth,[46],0.969
same,normalized growth,[47],0.991
same,normalized growth,[48],0.972
same,normalized growth,[49],0.984
same,normalized growth,[50],0.989
same,normalized growth,[51],0.988
same,normalized growth,[52],1.03
same,normalized growth,[53],0.989
same,normalized growth,[54],0.979
same,normalized growth,[55],0.947
same,normalized growth,[56],0.992
same,normalized growth,[57],0.962
same,normalized growth,[58],1
same,normalized growth,[59],1.03
same,normalized growth,[60],1
same,normalized growth,[61],0.99
same,normalized growth,[62],0.997
same,normalized growth,[63],0.965
same,normalized growth,[64],0.969
same,normalized growth,[65],0.991
same,normalized growth,[66],0.922
same,normalized growth,[67],0.989
same,normalized growth,[68],0.978
same,normalized growth,[69],0.954
same,normalized growth,[70],0.982
same,normalized growth,[71],0.967
